Among the data in PubChem BioAssay (EPA / NIEHS) are AC50 and outcome values, retold here.

The structures appear in SMILES notation. Results filed as inconclusive are left out. More than one record can exist for a structure, and the calls need not agree. The source made the active and inactive calls. The calls were made as follows: active = hit-call score of the fitted dose curve at least 0.9, where 1 is the maximum; inconclusive = response in the unintended direction; inactive = score below 0.9.

This test is described as follows: CCTE_Shafer_MEA_dev_LDH: CCTE's Lactate Dehydrogenase Assay for Cytotoxicity in the Neural Network Formation Assay, Shafer Lab (AID 2284068).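 Also: exposure for twelve days from plating with re-dosing on DIV 5 and 9.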 As for the experimental part:
CCTE_Shafer_MEA_dev assay is conducted using Axion Biosystems 48 well microelectrode array (MEA) plates and Maestro recording system. Each well of the MEA plate contains a grid of 16 microelectrodes embedded in the culture surface. Electrically active cells, such as neurons, can be cultured over the electrodes, and electrical activity in these cells can be recorded extracellularly. The spontaneous firing of neurons is captured from each electrode on a microsecond timescale providing both temporally and spatially precise data. […] The CCTE_Shafer_MEA_dev assay uses primary cultures of rat cortical neurons. Recordings are made on days post-plating 5, 7, 9 and 12. As these cultures mature over time, neural networks develop functional activity and form cohesive networks in which electrical activity can be highly coordinated. CCTE_Shafer_MEA_dev_LDH is 1 of 19 assay components of the CCTE_Shafer_MEA_dev assay. It measures the lactate dehydrogenase enzyme activity using spectrophotometry.Data from the assay component CCTE_Shafer_MEA_dev_LDH was analyzed into 1 assay endpoint. This assay endpoint, CCTE_Shafer_MEA_dev_LDH, was analyzed in the positive analysis fitting direction relative to DMSO as the negative control and baseline of activity. Using a type of viability reporter, loss-of-signal activity can be used to understand cell viability.
On the day prior to culture, each well was coated thoroughly with 150 uL of 0.05% polyethyleneimine (PEI, Sigma Cat P3143) in 50 mM HEPES (Sigma Cat H7523) at a pH of 8. The plate was incubated at 37C for one hour. PEI was rinsed out with 500 uL of sterile water three times. Plates were stored at 4C until the day of culture. This culture was plated at a seeding density of 1.5 x 10^5 cells/well on a 48-well MEA plate, prepared as described above. Cells were administered via a 25 uL media/laminin ([…]; Sigma Cat L2020-1MG) drop directly onto the microelectrode array, as adding the cells with the laminin results in better attachment than pre-coating with laminin. After 2 hours, an additional 475 uL of cortical media was added and the cells returned to the incubator. Exposure starts at day 0 of plating and is continued over twelve days of network development until the experiment is terminated. Cells are fed with fresh medium on DIV 5 and 9, following the recordings on those days. The entire volume of media in the well is exchanged and any vehicle or compound treatment is renewed. Complete details are found in OP-NHEERL/ISTD/SBB/TJS/2015-03-r0 (available on request, email shafer.tim@epa.gov). Measurement of the electrical activity is non-invasive, and recordings can be made from the same plate over multiple different days of the culture. In cortical neurons, this allows for the measurement of extracellular action potentials over the period during which networks form in the MEA plate.
For `Nc1ccn([C@@H]2O[C@H](CO)[C@@H](O)C2O)c(=O)n1` (some centres undefined), the concentration at half-maximal activity (AC50) is 1 µM (active).
Consider `O=C(C=C(O)C(F)(F)F)C(F)(F)F`, for which the outcome was inactive.
On to `O=P(O)(O)CCC(F)(F)C(F)(F)C(F)(F)C(F)(F)C(F)(F)C(F)(F)F`, for which the outcome was inactive.
For the molecule `CC(C)c1c(C(=O)Nc2ccccc2)c(-c2ccccc2)c(-c2ccc(F)cc2)n1CC[C@@H](O)C[C@@H](O)CC(=O)O`, the AC50 was 0.00148 µM (active).
For the molecule `OCC(F)(F)C(F)(F)C(F)(F)C(F)(F)C(F)(F)C(F)(F)C(F)(F)C(F)(F)C(F)(F)C(F)(F)C(F)(F)F`, the call was inactive and the AC50 was 9.45 µM (active).
Consider `CN(Cc1cnc2nc(N)nc(N)c2n1)c1ccc(C(=O)N[C@@H](CCC(=O)O)C(=O)O)cc1`, for which the AC50 was 0.00802 µM (active).
As for `O=C1NS(=O)(=O)c2ccccc21`, the result was inactive.
On to `O=C(O)C(F)(F)OC(F)(F)C(F)(F)OC(F)(F)C(F)(F)OC(F)(F)C(F)(F)C(F)(F)C(F)(F)F`, for which the molecule was classed as inactive.
In the case of `O=P(O)(O)CCC(F)(F)C(F)(F)C(F)(F)C(F)(F)C(F)(F)C(F)(F)C(F)(F)C(F)(F)F`, the AC50 is 8.87 µM (active).
On to `CC(=O)Nc1ccc(O)cc1`, for which the molecule was classed as inactive.
Consider `O=C(CCCN1CCC(O)(c2ccc(Cl)cc2)CC1)c1ccc(F)cc1`, for which the concentration at half-maximal activity (AC50) is 7.35 µM (active).
Take `O=C(O)CCC(F)(F)C(F)(F)C(F)(F)C(F)(F)C(F)(F)F`: the molecule was classed as inactive.
For the molecule `O=C(CC(=O)C(F)(F)C(F)(F)C(F)(F)F)c1cccs1`, the AC50 was 8.63 µM (active).
